Measurements as given in PubChem BioAssay.
Records with an inconclusive call do not appear. Active and inactive are the calls of the source.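 Rule for the calls, unless noted: active = inhibition above 54%, about 3 SD of non-fluorescent compounds; inactive = the rest.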

Tests used:
[1] = rapamycin-like changes in RPL19A-GFP expression – cell-based, S. cerevisiae, multiplex flow cytometry, primary screen (AID 1862; in the data active = percent of DMSO control GFP below about 86%;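 note: lower values mimic rapamycin by blocking the RPL19A rise seen in DMSO cells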); conditions: S. cerevisiae RPL19A-GFP strain, flow cytometry fluorescence, 3 h; at 10 µM; stronger effect = lower value
[2] = TOR pathway GLN3 branch reporter MEP2-GFP changes – S. cerevisiae, multiplex flow cytometry, primary screen (AID 1867;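 active = GFP response, as percent of the DMSO control, above the screen-wide mean plus 3 SD, about 139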;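 note: median GFP channel fluorescence of barcode-gated MEP2-GFP cells measured by flow cytometry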); conditions: S. cerevisiae MEP2-GFP strain, 3 h, at 10 µM, stronger effect = higher value, 100% means same as DMSO wells
[3] = TOR pathway RTG branch CIT2 reporter changes – S. cerevisiae, GFP fusion, multiplex flow cytometry, primary screen (AID 1870;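 active = percent response above a set limit, the screen-wide mean plus 3 SD, cut at about 130% in these data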;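 note: barcoded CIT2-GFP strain pooled with four other GFP strains with rapamycin as positive control; median GFP fluorescence per well over plate mean of DMSO wells so 100% = DMSO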); conditions: S. cerevisiae CIT2-GFP expression, 3 h, at 10 µM, stronger effect = higher value
[4] = TOR pathway LAP4-GFP level changes – S. cerevisiae, multiplex flow cytometry, primary screen (AID 1873;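 active = GFP signal, as percent of the solvent control, above the screen mean plus 3 SD, about 149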); conditions: S. cerevisiae LAP4-GFP expression, 3 h, at 10 µM, stronger effect = higher value
[5] = yeast AGP1-GFP level changes, GLN3 branch – cell-based, multiplex flow cytometry, S. cerevisiae, primary screen (AID 1887;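 active = GFP signal above the screen-wide mean plus 3 SD, that is over about 124.5% of the solvent control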;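 note: AGP1-GFP fusion strain of S. cerevisiae within a five-strain barcoded multiplex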); conditions: 3 h, at 10 µM, stronger effect = higher value
[6] = reduced mouse 2C T cell binding to pMHC/ICAM-1 vesicles – MLPCN validation set, flow cytometry, LFA-1/ICAM-1 modulator project, pilot screen (AID 2523;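 active = response below a set limit, under 55% cells CD8-positive and vesicle-bound, and CD8 cells' 90th-percentile brightness under 279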;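 for vesicle binding response: mean PE anti-B7-1 fluorescence of CD8+ cells relative to row control; 100% = QL9-loaded vesicles with DMSO vehicle in the same plate row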); conditions: 2C mouse CD8+ T cells, at 7 µM, stronger effect = lower value; double positive events: measured here: CD8+/vesicle+ event percentage
[7] = molecular target: Integrin beta-1 (Homo sapiens) + Integrin alpha-4 (Homo sapiens) (UniProt P13612+P05556); assay: alpha4beta1 integrin LIBS antibody binding reduction – U937 cells, HUTS-21 mAb, flow cytometry, validation set, VLA-4 allosteric modulator project, pilot screen (AID 2674;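 active = inhibition above 50%, about 3 SD of the validation set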;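 note: antibody binding induced by the VLA-4 ligand LDV present at three times its Kd; 0% = LDV ligand with antibody and no compound and 100% = antibody without LDV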); conditions: HUTS-21 LIBS mAb binding, at 6.7 µM, stronger effect = higher value, binding induced by LDV ligand
Sequence of Integrin beta-1 (Homo sapiens) + Integrin alpha-4 (Homo sapiens) (P05556 whole entry, looked up): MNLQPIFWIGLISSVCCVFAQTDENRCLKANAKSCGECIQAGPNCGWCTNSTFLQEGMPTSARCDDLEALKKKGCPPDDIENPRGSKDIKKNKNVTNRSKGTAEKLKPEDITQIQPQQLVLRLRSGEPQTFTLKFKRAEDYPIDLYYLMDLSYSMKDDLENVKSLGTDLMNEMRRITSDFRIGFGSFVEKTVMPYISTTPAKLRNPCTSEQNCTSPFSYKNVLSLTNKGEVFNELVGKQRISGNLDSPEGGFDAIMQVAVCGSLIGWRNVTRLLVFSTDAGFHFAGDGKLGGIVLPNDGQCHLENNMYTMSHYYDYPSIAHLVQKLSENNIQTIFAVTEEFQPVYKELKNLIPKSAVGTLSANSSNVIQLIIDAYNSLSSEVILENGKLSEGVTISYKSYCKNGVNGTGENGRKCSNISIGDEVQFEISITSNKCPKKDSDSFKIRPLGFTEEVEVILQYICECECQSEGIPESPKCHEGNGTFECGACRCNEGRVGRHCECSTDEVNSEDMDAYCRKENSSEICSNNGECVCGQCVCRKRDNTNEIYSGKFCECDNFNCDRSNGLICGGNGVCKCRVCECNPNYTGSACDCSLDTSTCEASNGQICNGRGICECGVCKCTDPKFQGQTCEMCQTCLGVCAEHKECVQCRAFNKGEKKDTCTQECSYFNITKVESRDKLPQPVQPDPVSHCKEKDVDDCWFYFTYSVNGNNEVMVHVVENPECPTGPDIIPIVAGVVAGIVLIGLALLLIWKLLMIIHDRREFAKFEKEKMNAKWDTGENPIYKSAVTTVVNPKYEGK
Sequence of Integrin beta-1 (Homo sapiens) + Integrin alpha-4 (Homo sapiens) (P13612 whole entry, looked up): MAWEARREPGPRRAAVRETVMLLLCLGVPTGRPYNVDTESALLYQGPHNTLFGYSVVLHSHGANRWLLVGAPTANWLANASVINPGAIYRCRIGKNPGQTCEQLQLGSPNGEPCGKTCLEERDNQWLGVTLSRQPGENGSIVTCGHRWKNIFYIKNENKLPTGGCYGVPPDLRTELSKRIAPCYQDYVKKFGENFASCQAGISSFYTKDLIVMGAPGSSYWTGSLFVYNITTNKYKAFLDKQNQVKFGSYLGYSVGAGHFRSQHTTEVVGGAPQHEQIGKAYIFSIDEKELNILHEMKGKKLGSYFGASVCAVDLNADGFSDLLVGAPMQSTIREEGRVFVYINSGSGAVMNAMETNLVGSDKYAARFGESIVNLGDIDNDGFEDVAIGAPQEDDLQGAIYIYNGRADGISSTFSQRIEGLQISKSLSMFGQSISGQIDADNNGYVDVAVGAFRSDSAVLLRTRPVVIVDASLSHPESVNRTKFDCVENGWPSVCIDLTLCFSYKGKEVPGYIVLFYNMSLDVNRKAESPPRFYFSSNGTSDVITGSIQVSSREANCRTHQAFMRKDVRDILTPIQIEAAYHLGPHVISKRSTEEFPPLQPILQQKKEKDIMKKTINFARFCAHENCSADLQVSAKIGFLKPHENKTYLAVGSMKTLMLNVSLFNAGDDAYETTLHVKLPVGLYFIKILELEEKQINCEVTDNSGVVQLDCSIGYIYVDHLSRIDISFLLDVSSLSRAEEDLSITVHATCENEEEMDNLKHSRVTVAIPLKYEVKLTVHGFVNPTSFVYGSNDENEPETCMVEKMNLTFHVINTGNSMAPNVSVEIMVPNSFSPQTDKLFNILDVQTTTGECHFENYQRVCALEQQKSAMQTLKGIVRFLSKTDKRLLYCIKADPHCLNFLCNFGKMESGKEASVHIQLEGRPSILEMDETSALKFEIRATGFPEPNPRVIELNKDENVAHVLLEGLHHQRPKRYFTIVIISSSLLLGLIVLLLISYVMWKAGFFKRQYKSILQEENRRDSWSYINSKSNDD

[8] = calorie-restriction mimetic ROS inhibitors, yeast – validation compound set, pilot screen (AID 2706;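 active = superoxide response below 65% of plate, a cut near 3 SD across the whole screen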;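 note: yeast exposed to compound for one week at 30 degrees C before staining; 100% = mean of all compound wells on the same plate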); conditions: S. cerevisiae aging, superoxide DHE fluorescence; at 10 µM; stronger effect = lower value
[9] = molecular target: Beta-adrenergic receptor kinase 1 (Homo sapiens) (UniProt P25098); assay: GRK2 binders displacing RNA aptamer, biochemical, validation, human GRK2, bead flow cytometry (AID 488806;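 active = aptamer binding inhibition above 30%, about 3 SD of noise from non-fluorescent compounds; inactive = inhibition at or below 30%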); conditions: bead-bound GRK2, FAM-aptamer displacement, at 10 µM, stronger effect = higher value
Sequence of Beta-adrenergic receptor kinase 1 (Homo sapiens) (P25098 whole entry, looked up): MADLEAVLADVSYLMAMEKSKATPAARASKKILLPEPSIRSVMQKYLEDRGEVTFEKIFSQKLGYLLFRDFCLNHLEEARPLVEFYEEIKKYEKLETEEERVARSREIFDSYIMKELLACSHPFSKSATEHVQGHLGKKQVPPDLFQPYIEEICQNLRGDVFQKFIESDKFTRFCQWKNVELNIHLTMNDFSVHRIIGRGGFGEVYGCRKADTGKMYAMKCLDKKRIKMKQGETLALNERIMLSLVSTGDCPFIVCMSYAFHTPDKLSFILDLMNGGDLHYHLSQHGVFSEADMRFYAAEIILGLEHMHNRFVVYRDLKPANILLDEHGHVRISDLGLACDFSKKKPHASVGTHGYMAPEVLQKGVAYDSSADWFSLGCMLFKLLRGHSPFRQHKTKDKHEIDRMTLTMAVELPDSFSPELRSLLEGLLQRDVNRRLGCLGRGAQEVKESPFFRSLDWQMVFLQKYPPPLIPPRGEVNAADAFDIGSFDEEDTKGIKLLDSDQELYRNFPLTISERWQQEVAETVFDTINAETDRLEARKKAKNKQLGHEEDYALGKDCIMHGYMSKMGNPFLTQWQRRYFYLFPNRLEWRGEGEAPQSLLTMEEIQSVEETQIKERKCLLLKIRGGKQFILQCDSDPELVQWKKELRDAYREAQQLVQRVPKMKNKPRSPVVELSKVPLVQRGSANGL

[10] = molecular target: Beta-2 adrenergic receptor (Homo sapiens) (UniProt P07550); assay: agonist-induced loss of surface beta2AR – cell-based, FAP fluorogen, flow cytometry, validation set, pilot screen (AID 504459;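 active = percent response above 42, roughly 3 SD of non-fluorescent test compounds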;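 note: agonist-driven loss of surface beta2AR via internalization measured by FAP dye flow cytometry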); conditions: Am2.2-beta2AR cells, at 10 µM, stronger effect = higher value
Sequence of Beta-2 adrenergic receptor (Homo sapiens) (P07550 whole entry, looked up, the tested form may be a part): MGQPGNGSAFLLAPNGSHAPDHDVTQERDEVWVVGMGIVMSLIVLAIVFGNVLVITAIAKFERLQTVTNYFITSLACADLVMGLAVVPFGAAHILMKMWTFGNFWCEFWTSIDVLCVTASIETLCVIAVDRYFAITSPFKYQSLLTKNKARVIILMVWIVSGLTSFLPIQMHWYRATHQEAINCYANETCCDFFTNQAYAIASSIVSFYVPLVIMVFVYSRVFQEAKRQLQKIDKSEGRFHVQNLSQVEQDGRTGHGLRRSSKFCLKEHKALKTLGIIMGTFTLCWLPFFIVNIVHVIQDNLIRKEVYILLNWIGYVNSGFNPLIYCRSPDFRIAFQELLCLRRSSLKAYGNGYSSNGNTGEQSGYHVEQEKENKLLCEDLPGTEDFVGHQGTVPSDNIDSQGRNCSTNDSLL

[11] = molecular target: AP-2 complex subunit beta (Homo sapiens) (UniProt P63010); assay: beta-arrestin/AP2 interaction blockers – biochemical, validation set, GST-AP2 beads, flow cytometry, pilot screen (AID 504541); conditions: FITC arrestin peptide, at 10 µM, stronger effect = higher value, AP2 beta2 appendage fragment, R879A mutant;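 note: AP2 carries R879A mutation and is captured from E. coli lysate; bead-bound FITC arrestin peptide fluorescence measuring arrestin peptide binding to AP2; 0% = DMSO wells and 100% = excess unlabeled arrestin peptide control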
Sequence of AP-2 complex subunit beta (Homo sapiens) (P63010 whole entry, looked up, the tested form may be a part, one chain of several): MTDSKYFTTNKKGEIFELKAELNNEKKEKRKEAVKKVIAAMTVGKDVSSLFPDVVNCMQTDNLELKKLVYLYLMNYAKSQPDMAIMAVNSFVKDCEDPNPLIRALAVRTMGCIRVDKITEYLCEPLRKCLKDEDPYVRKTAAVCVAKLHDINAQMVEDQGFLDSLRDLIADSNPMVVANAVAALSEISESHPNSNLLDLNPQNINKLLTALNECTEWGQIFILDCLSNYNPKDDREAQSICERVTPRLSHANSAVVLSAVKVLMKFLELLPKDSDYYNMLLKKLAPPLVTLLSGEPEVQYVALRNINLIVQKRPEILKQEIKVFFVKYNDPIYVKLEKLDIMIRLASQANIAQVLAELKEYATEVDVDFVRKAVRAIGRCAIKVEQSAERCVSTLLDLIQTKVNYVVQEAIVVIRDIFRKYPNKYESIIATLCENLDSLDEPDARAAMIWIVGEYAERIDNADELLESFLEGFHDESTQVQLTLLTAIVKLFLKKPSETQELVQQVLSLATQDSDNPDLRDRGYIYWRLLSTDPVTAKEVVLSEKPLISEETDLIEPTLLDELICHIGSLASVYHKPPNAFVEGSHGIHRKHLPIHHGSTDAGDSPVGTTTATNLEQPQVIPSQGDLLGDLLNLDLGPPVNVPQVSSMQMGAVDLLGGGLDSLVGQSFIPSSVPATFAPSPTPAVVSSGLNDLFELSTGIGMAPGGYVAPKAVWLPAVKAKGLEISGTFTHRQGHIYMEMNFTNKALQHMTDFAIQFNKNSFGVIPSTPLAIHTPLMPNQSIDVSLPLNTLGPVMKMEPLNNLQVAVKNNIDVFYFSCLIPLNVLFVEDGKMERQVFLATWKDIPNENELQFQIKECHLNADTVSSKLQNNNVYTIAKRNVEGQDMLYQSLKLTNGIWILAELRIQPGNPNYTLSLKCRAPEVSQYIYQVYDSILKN

[12] = cytosolic pH regulators acting via V-ATPase – S. cerevisiae, pHLuorin, HTS validation (AID 504600; in the data active = response above about 15%;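 note: plate controls were DMSO for no effect and reference compound for full effect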); conditions: V-ATPase proton transport, at 10 µM, stronger effect = higher value
[13] = system: anti-desmoglein-3 scFv antibody binding to human DSG3; assay: blockers of pathogenic pemphigus antibody–desmoglein-3 binding – biochemical, validation compound set, bead-based, flow cytometry, pilot screen (AID 588368;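 active = binding below the plate cutoff, the plate median minus 3 SD, with a reading above zero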;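 note: signal is the median channel fluorescence of bead-bound GFP antibody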); conditions: Protein G beads, DSG3-Fc, scFv-GFP binding, at 10 µM, stronger effect = lower value
[14] = Nile Red efflux blockade in pump-expressing yeast – validation compound set, multiplex, phenotypic, pilot screen (AID 588506;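 active = efflux inhibition above 0.42, the validation set average plus 4 SD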;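 note: Nile Red retained in cells so higher fluorescence means more efflux inhibition; 0 = negative control wells and 1 = enniatin B 25 µM full block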); conditions: S. cerevisiae pump-expressing triplex, Nile Red efflux flow cytometry; at 10 µM; stronger effect = higher value; the pumps come from Candida albicans
[15] = molecular target: ATP-binding cassette sub-family B member 6 (Homo sapiens) (UniProt Q9NP58); assay: blockers of ABCB6-driven porphyrin uptake – K562-ABCB6 cells, flow cytometry, validation set, pilot screen (AID 588550;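 active = inhibition above the screen-wide mean plus 3 SD, about 51%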;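 note: 0% = DMSO wells and 100% = benzethonium chloride 70 µM positive control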); conditions: K562-ABCB6 porphyrin accumulation, 1 h, at 10 µM, stronger effect = higher value
Sequence of ATP-binding cassette sub-family B member 6 (Homo sapiens) (Q9NP58 whole entry, looked up): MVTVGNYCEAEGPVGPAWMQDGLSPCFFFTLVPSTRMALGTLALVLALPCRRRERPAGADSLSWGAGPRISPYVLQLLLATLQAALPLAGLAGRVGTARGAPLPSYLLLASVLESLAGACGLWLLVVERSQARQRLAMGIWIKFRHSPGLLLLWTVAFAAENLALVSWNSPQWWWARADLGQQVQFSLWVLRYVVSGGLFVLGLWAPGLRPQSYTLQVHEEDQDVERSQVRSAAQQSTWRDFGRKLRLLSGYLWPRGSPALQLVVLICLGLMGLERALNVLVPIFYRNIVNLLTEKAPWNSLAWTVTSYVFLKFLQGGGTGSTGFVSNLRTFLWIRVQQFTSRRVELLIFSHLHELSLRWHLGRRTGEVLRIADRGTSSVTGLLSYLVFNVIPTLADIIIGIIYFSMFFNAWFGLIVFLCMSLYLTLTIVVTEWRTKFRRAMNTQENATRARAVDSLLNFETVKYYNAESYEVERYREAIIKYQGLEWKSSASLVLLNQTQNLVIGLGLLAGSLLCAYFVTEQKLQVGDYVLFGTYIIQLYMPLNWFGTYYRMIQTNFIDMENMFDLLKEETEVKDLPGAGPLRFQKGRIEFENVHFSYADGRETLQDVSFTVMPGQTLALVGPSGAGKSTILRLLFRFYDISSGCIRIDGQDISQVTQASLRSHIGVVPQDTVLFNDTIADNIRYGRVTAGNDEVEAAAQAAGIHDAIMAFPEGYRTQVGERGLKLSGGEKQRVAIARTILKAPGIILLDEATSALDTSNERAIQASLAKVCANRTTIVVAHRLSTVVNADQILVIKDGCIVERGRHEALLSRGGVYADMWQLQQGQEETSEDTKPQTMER

[16] = AML differentiation inducers, ER-HoxA9 marrow cells – cell-based, GFP/MAC1 double positive, flow cytometry, validation set, primary screen (AID 588685;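 active = differentiation response of at least 50%, scaled between solvent and reference control, from cells with both markers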;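 note: compound exposure lasts four days before antibody staining and flow analysis; 0% = DMSO wells and 100% = 5 µM fulvestrant positive control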); conditions: stronger effect = higher value, normalized: vehicle 0, fulvestrant 100

SMILES	percent of DMSO control GFP [1]	GFP response vs DMSO [2]	percent response of DMSO control [3]	GFP response vs DMSO [4]	GFP response, % of DMSO [5]	double positive events [6]	vesicle binding response [6]	inhibition [7]	superoxide response (% of plate) [8]	aptamer binding inhibition [9]	response [10]	inhibition [11]	response [12]	binding (% of control) [13]	efflux inhibition (fraction of control) [14]	inhibition [15]	differentiation response [16]
COc1ccc(-n2cc(CNCc3cccnc3)c(-c3cccc(F)c3)n2)cc1	105% (inactive)	97.2% (inactive)	115% (inactive)	110% (inactive)	99.1% (inactive)	64.8%	314% (inactive)	-4.6% (inactive)	89.3% (inactive)	0% (inactive)	-13.2% (inactive)	-5.67% (inactive)	-0.1% (inactive)	104% (inactive)	-0.26 (inactive)	20% (inactive)	4.15% (inactive)
Cc1cccc(Nc2ncccc2C(=O)O)c1C	103% (inactive)	103% (inactive)	109% (inactive)	90.1% (inactive)	108% (inactive)	62.7%	203% (inactive)	2.66% (inactive)	105% (inactive)	1% (inactive)	-6.59% (inactive)	1.75% (inactive)	-0.8% (inactive)	98.4% (inactive)	0.08 (inactive)	6% (inactive)	-9.53% (inactive)
CC(C)CCNC(=O)[C@H](CC(C)C)NC(=O)[C@H]1O[C@@H]1C(=O)O	108% (inactive)	101% (inactive)	112% (inactive)	93.3% (inactive)	107% (inactive)	52.8%	39.4% (active)	-4.6% (inactive)	96.2% (inactive)	3% (inactive)	-6.13% (inactive)	-12.3% (inactive)	1.19% (inactive)	98.4% (inactive)	0.08 (inactive)	3% (inactive)	-1.71% (inactive)
CN(C)CCN(Cc1ccc(Cl)cc1)c1ccccn1	107% (inactive)	112% (inactive)	114% (inactive)	114% (inactive)	118% (inactive)	61.2%	125% (inactive)	0.25% (inactive)	96% (inactive)	-4% (inactive)	-7.41% (inactive)	54.2% (active)	-5.25% (inactive)	97.3% (inactive)	0.37 (inactive)	8% (inactive)	-19.2% (inactive)
COc1ccc2c(C=O)cn(C)c2c1	89.8% (inactive)	137% (inactive)	103% (inactive)	82% (inactive)	85% (inactive)	66.8%	151% (inactive)	6.46% (inactive)	87.5% (inactive)	7% (inactive)	-0.49% (inactive)	9.51% (inactive)	-4.19% (inactive)	105% (inactive)	0.27 (inactive)	11% (inactive)	4.91% (inactive)
CCOc1cc2c(cc1OCC)C(c1ccccc1)N(c1ccc(C(=O)O)cc1)C(=O)C2 (stereo not given)	106% (inactive)	109% (inactive)	95.5% (inactive)	113% (inactive)	107% (inactive)	61.4%	151% (inactive)	11% (inactive)	92% (inactive)	-1% (inactive)	3.08% (inactive)	-11.9% (inactive)	1.91% (inactive)	96.8% (inactive)	-0.1 (inactive)	7% (inactive)	8.59% (inactive)
Nc1nc(Cl)nc2c1ncn2[C@H]1C[C@H](O)[C@@H](CO)O1	99.2% (inactive)	102% (inactive)	106% (inactive)	104% (inactive)	114% (inactive)	63.3%	225% (inactive)	0.59% (inactive)	86.7% (inactive)	7% (inactive)	-24.5% (inactive)	27.9% (inactive)	2.75% (inactive)	103% (inactive)	0 (inactive)	-1% (inactive)	-9.91% (inactive)
c1ccc(Cn2ncc3c(Nc4ccccc4)ncnc32)cc1	96.7% (inactive)	106% (inactive)	103% (inactive)	117% (inactive)	107% (inactive)	63.6%	244% (inactive)	9.95% (inactive)	121% (inactive)	-1% (inactive)	-42.2% (inactive)	9.49% (inactive)	3.17% (inactive)	101% (inactive)	0.08 (inactive)	2% (inactive)	-8.93% (inactive)
Cc1ccc2nc(NC3=NC(CC(=O)O)C(=O)N3)nc(C)c2c1 (stereo not given)	105% (inactive)	100% (inactive)	106% (inactive)	93.3% (inactive)	106% (inactive)	65.9%	214% (inactive)	0.58% (inactive)	96.2% (inactive)	2% (inactive)	-2.27% (inactive)	8.29% (inactive)	2.1% (inactive)	96.1% (inactive)	0.36 (inactive)	6% (inactive)	9.04% (inactive)
COc1cccc(C2CC(=O)C3=C(C2)Nc2ccccc2N(C(=O)CCC(=O)O)C3c2ccc(F)cc2)c1 (stereo not given)	95% (inactive)	149% (active)	102% (inactive)	89.1% (inactive)	93.8% (inactive)	64%	213% (inactive)	11.3% (inactive)	98% (inactive)	4% (inactive)	-3.62% (inactive)	30.9% (inactive)	-2.19% (inactive)	102% (inactive)	-0.13 (inactive)	4% (inactive)	-1.64% (inactive)
